Test results: PubChem BioAssay (NCI)
This is part of a sample that, as a whole, favours compounds with a hit. Of some 83,000 tested, about 20% had one in any assay.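 Each cell line was grown in a 96-well plate and treated with one concentration of compound for 48 hours. Values below 10 were considered active.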 Unmarked numbers belong to inactive results. Calls of active or inactive are those of the source.

Experiments:
Assay in all cases: NCI-60 one-dose screen, 48 h (100 = growth as untreated, 0 = no growth, -100 = all killed)
Details in all cases: 10 µM unless noted
T-47D breast = test system: T-47D breast
BT-549 breast = test system: BT-549 breast
MDA-MB-435 melanoma = test system: MDA-MB-435 melanoma
SW-620 colon = test system: SW-620 colon
HCT-116 colon = test system: HCT-116 colon
HCC-2998 colon = test system: HCC-2998 colon
KM12 colon = test system: KM12 colon
MDA-MB-468 breast = test system: MDA-MB-468 breast
MCF7 breast = test system: MCF7 breast

| SMILES | growth (T-47D breast) | growth (BT-549 breast) | growth (MDA-MB-435 melanoma) | growth (SW-620 colon) | growth (HCT-116 colon) | growth (HCC-2998 colon) | growth (KM12 colon) | growth (MDA-MB-468 breast) | growth (MCF7 breast) |
| --- | --- | --- | --- | --- | --- | --- | --- | --- | --- |
| C=C1CC[C@@H]2[C@]3(C)COC(c4cn[nH]c4-c4ccc(Br)cc4)O[C@@H]3CC[C@@]2(C)[C@@H]1C/C=C1/C(=O)OCC1O (stereo not given in full) | 12.2% | -96.6% (active) | -64.4% (active) | -70.5% (active) | -93.5% (active) | -98% (active) | -64.3% (active) |  |  |
| O=c1oc2ccc(Br)cc2cc1C1=CSc2nc3sc4c(c3c(=O)n2N=C1)CCCC4 | 76.9% | 95.4% | 95.1% | 108% | 96.4% | 125% | 97.6% | 104% |  |
| Cn1cc(-c2cc(N)n3nc(-c4c[nH]c5ccccc45)cc3n2)c2cc(Br)cnc21 | -56% (active) | -87.8% (active) | -79.3% (active) | -69.1% (active) | -90.7% (active) | -94.3% (active) | -60.9% (active) | -88.5% (active) |  |
| CC(=O)c1cc(C(=O)c2ccccc2)n2c1ccc1ccccc12 | 83.5% | 73% | 108% | 99.3% | 82.4% | 121% | 83.1% |  |  |
| Brc1ccc(N/N=C/c2c[nH]c3ccc(Br)cc23)nc1 | 1.46% (active) | -22.6% (active) | -25% (active) | -71.3% (active) | -72.9% (active) | -94% (active) | -57% (active) | -63.5% (active) |  |
| COc1ccc(-c2ccc(SCC(=O)Nc3ccc(S(N)(=O)=O)cc3Br)nn2)cc1 | 76.9% | 49.3% | 108% | 91.3% | 79.4% | 99.3% | 88.7% | 86.9% |  |
| COc1cccc(/C=C/c2nc3ccccc3c(=O)n2CC(=O)Nc2ccc(Cl)cc2)c1 | 6.29% (active) | 86.8% | 95.4% | 68.1% | 38.4% | 91% | 77.8% | 108% |  |
| O=C(C1=CNC(=S)NC1c1ccc(O)cc1)c1cc2ccccc2oc1=O (stereo not given) | 112% | 83.7% | 105% | 104% | 101% | 102% | 95.8% | 99.5% |  |
| COc1cc2oc(-c3cccc(NC(=O)[C@H](CC(N)=O)NC(=O)OC(C)(C)C)c3)cc(=O)c2c(OC)c1OC | 65.7% | 82.6% | 97.2% | 94.5% | 89.3% | 100% |  | 82.7% | 71.8% |
| O=c1[nH]c(=O)c2c(-c3cc4ccccc4oc3=O)ccnc2[nH]1 | 74.2% | 70.2% | 101% | 98.9% | 88.3% | 98.8% | 95.4% | 57.9% |  |
| CCCn1cc(-c2nc(Nc3ccc(C(=O)NCCCCNc4cccc5c4C(=O)N(C4CCC(=O)NC4=O)C5=O)cc3)nc3[nH]ccc23)cn1 (stereo not given) | -11% (active) | -36.1% (active) | 34.2% | 9.12% (active) | 72.3% | 5.84% (active) | 6.05% (active) |  |  |
| Cn1cc(-c2cc3nc(-c4cn(C)c5ncc(Br)cc45)cc(N)n3n2)c2cc(Cl)ccc21 | -62% (active) | -78.8% (active) | -88.4% (active) | -81.5% (active) | -89.3% (active) | -99.1% (active) | -58.5% (active) | -88.5% (active) |  |
| Cn1cc(-c2cc3nc(-c4cn(C)c5ncc(Br)cc45)cc(N)n3n2)c2ccccc21 | -40.9% (active) | -73% (active) | -70.8% (active) | -48% (active) | -100% (active) | -89% (active) | -55.5% (active) | -78.9% (active) |  |
| CSc1ccccc1NC(=O)c1ccc2nnn(/C(C#N)=C/c3ccccn3)c2c1 | -73.2% (active) | -99.5% (active) | -55.8% (active) |  | -96.5% (active) | -97.8% (active) | -66.9% (active) |  | -81.4% (active) |
| NS(=O)(=O)c1ccc(CCNC(=O)CSc2ccc(-c3ccc(Br)cc3)nn2)cc1 | 41.2% | 39.5% | 59.1% | 72.2% | 21.3% | 92.5% | 66.4% | 20.8% |  |
| Clc1cccc(N/N=C/c2c[nH]c3ccc(Br)cc23)n1 | 22% | -6.46% (active) | -0.779% (active) | 6.71% (active) | 8.25% (active) | -9.69% (active) | 4.64% (active) | -10.3% (active) |  |
| CC(=O)Oc1ccccc1C(=O)[Se]CC(=O)Nc1cccc(C(F)(F)F)c1 | 56.5% | -91% (active) | -29.7% (active) |  | -47.7% (active) | 60% | 25.3% | -88.8% (active) | 3.36% (active) |

| SMILES | growth (T-47D breast) | growth (BT-549 breast) | growth (MDA-MB-435 melanoma) | growth (SW-620 colon) | growth (HCT-116 colon) | growth (HCC-2998 colon) | growth (KM12 colon) | growth (MDA-MB-468 breast) | growth (MCF7 breast) |
| --- | --- | --- | --- | --- | --- | --- | --- | --- | --- |
| COc1c(F)ccc(C(=O)Nc2ccc3nc(NC(=O)C4CCCN(S(=O)(=O)c5ccc(C#N)cc5)C4)sc3c2)c1F (stereo not given) | 61.9% | 75.8% | 105% | 102% | 74% | 119% | 96.3% | 86.2% |  |
| O=C(Cn1c(/C=C/c2ccccc2)nc2ccccc2c1=O)Nc1ccccc1 | -11.3% (active) | 91.3% | 105% | 75.9% | 44.6% | 95.2% |  | 61.8% |  |
| CC1=C(C(=O)OCc2ccccc2)C(c2ccc(-n3cncn3)cc2)n2c(nc3ccccc32)N1 (stereo not given) | 65.1% | 52.9% | -12.5% (active) |  | 41.3% | 75.4% | 39.5% |  | 13.1% |
| COc1ccc(-c2nc3cc(C)ccc3n2CC(=O)N=Nc2c(O)[nH]c3ccc(Br)cc23)cc1 | -2.62% (active) | -41.5% (active) | 2.16% (active) | 9.98% (active) | -69.6% (active) | 22.7% | 11.5% | -46.6% (active) |  |
| CCCCOc1ccc(NC(=O)c2sc3nc(C)ccc3c2N)cc1 | 15% | -11.6% (active) | 39.7% |  | -67.4% (active) | 21.2% | 26.2% |  | 18.1% |
| C=C1CC[C@@H]2[C@]3(C)COC(c4cn[nH]c4-c4cccc(Cl)c4)O[C@@H]3CC[C@@]2(C)[C@@H]1C/C=C1/C(=O)OCC1O (stereo not given in full) | -2.68% (active) | -92.4% (active) | -32.5% (active) | -57.6% (active) | -91.6% (active) | -91.2% (active) | -25.2% (active) | -84.3% (active) |  |
| N#Cc1c(-c2cccc(Cl)c2Cl)cc(-c2c[nH]c3ccccc23)[nH]c1=O | 63.4% | 24.3% | 57.7% |  | 18.3% | 88.1% | 64.3% | 46.5% | 35.8% |
| COc1c(F)ccc(C(=O)Nc2ccc3nc(NC(=O)C4CCCN(S(=O)(=O)c5cccc(Cl)c5)C4)sc3c2)c1F (stereo not given) | 53.1% | 76% | 90.9% | 98.6% | 64.4% | 102% | 82.2% | 88.8% |  |
| COc1ccc(-c2ccnc(SCc3cc4ccccc4[nH]c3=O)n2)cc1OC | -5.29% (active) | -58.3% (active) | 14.8% | 48.8% | 2.06% (active) | 5.44% (active) |  | -8.96% (active) |  |
| COc1ccc2c(c1)c(/C=N/Nc1ccc3ccccc3n1)cn2C | 3.98% (active) | 51.4% | 11.2% | -67.3% (active) | -99.5% (active) | -59.6% (active) | -66.5% (active) | -41.6% (active) |  |
| COc1c(F)ccc(C(=O)Nc2ccc3nc(NC(=O)C4CCCN(S(=O)(=O)c5ccc(C(F)(F)F)cc5)C4)sc3c2)c1F (stereo not given) | 59.7% | 68.7% | 94.2% | 95.1% | 63.4% | 99.2% | 75.2% | 104% |  |
| O=C(/C=C/c1cccc(OCc2ccccc2)c1)c1nc2ccccc2[nH]1 | 13.7% | 8.5% (active) | 72% |  | -36.1% (active) | -5.62% (active) | 4.96% (active) | -40.1% (active) | 3.28% (active) |
| COc1c(F)ccc(C(=O)Nc2ccc3nc(NC(=O)C4CCCN(S(=O)(=O)c5cccc(Br)c5)C4)sc3c2)c1F (stereo not given) | 60.9% | 74.5% | 90.7% | 94.5% | 67.9% | 125% | 78.7% | 98.1% |  |
| CC(=O)Nc1ccc(-c2cn(-c3cccc(C(=O)Nc4ccc(N5CCN(C)CC5)cc4)c3)nn2)cn1 | 94% | 74.6% | 100% |  | 62.9% | 85% | 68.9% | -9.89% (active) | 45.9% |
| CCOc1ccc(-c2c(C#N)c(-c3ccc(Cl)cc3)nc3n[nH]c(-c4ccc(Cl)cc4)c23)cc1OC | 25.1% | 67.6% | 56.8% |  | 31.4% | 53.4% | 30.2% |  | 26.2% |
| Cn1cc(-c2cc(N)n3nc(-c4c[nH]c5ccccc45)cc3n2)c2cccnc21 | 22.2% | 71.8% | 5.57% (active) | -53.7% (active) | -77.1% (active) | -31.6% (active) | 1.87% (active) | -54.3% (active) |  |
